The record followed here is PubChem BioAssay AID808 (Columbia University Molecular Screening Center, 2007).

Molecules are shown by their SMILES. The whole screen tested about 93,000 compounds, of which about 180 (0.19%) were called active.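 The calls were made as follows: active = activation above the screen mean plus 3 SD, with well images confirming the hit on visual review (cut at about 28% in these data, passing the limit was not always enough); inconclusive = activation above that limit but images do not confirm it; inactive = activation not above that limit.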 This excerpt belongs to a sample that is enriched for actives.

A short description of the assay: enhancers of endothelial VCAM-1 upregulation by TNFa – imaging, HUVEC, TNFa stimulus, immunofluorescence, primary screen (AID 808).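 Also: signal is the number of cytoplasmic VCAM-1 stained grains per positive cell.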 The following applies: HUVEC TNFa-stimulated VCAM-1 immunofluorescence, high-content imaging; at 2 µM; active compounds read high; scaled per plate to unstimulated/TNFa-only wells.
Regarding `CCOc1ccc(NC(=O)Nc2ccc(N(C)C(C)=O)cc2)cc1`, the activation is 16.6% (inactive).

As to `O=C(NCc1cccnc1)Nc1ccccc1F`, the activation is 10.6% (inactive).

For `Cc1ccc(C)c(NC2=NCC(=O)N2c2ccc3c(c2)OCCO3)c1`, the activation was 21.9% (inactive). For the compound `Cc1ccc(N2C(=O)c3ccccc3C2(O)c2ncc[nH]2)cc1` (configuration not stated), the activation is -0.7% (inactive). In the case of `CC1=NN(C(C)C)C(=O)C1`, the activation was 25% (active). In the case of `C/C(=C\C(=O)c1ccccc1)Nc1cccc(O)c1` it was 2.2% (inactive). With `CCOc1ccccc1Nc1nnc(SCc2ccc(C(=O)OC)o2)s1`, the activation is -4.9% (inactive). Turning to `Cn1c(=O)n(C)c2cc(CNc3ccc(N4CCOCC4)c(C(=O)O)c3)ccc21`, the activation is -26.1% (inactive). On to `CCCOc1cc(C)c(S(=O)(=O)n2nnc3ccccc32)cc1C`, for which the activation is 45.5% (active). As to `CCCNC(=O)Nc1ccccc1C(=O)Nc1ccc(OC)cc1`, the activation was -2.4% (inactive). Consider `CC(=O)Nc1ccc(S(=O)(=O)N2CCN(C(=O)c3ccccc3F)CC2)cc1`, for which the activation is -7.6% (inactive).

On to `CC1(C)CC(=O)C=C(N2CCCC2)C1`, for which the activation is 79% (active). As to `O=C1c2ccccc2C2=Nc3ccccc3SC(c3ccccc3F)C12` (configuration not stated), the activation was -0.2% (inactive). `O=S(=O)(c1cccs1)N1CCN(Cc2ccccc2)CC1`: the activation was 6.9% (inactive).

Take `COc1ccc(-c2c3c(=O)n(C)c(=O)n(C)c3cn2-c2cccc(OC)c2)cc1`: the activation was -7.7% (inactive). With `CCN(CC(=O)NC(C)C)C(=O)CCNC(=O)c1ccc(Cl)cc1`, the activation is -9.6% (inactive). As to `O=C(NCCN1CCN(Cc2ccccc2)CC1)c1cc2c(=O)[nH]c3ccccc3c2s1`, the activation is 2.1% (inactive). `c1ccc(-c2cn3cccnc3n2)cc1`: the activation is -0.6% (inactive).

On to `CC1(C)Cc2cccc(OCC(N)=O)c2O1`, for which the activation is -5.6% (inactive).

With `CC(c1ccccn1)N(CCN(C)C)C(=S)Nc1ccccc1F` (configuration not stated), the activation is 1.7% (inactive). `O=C(O)c1ccc(COc2c(F)c(F)cc(F)c2F)o1`: the activation was 1.5% (inactive). On to `C=CCn1c(Cn2nnc3ccccc32)nnc1SCC(=O)N/N=C/c1cc(Br)cc(OC)c1O`, for which the activation is 1.7% (inactive). Regarding `O=C(c1ccco1)N1CCN(C(=O)C2c3ccccc3Oc3ccccc32)CC1`, the activation is -5.9% (inactive).

Take `COc1ccc(CCN(Cc2cc3cccc(C)c3[nH]c2=O)C(=O)N2CCCC2)cc1OC`: the activation is -91.4% (inactive). With `Cc1ccc(CCNC(=O)C2CCN(S(=O)(=O)N3CCCC3)CC2)cc1`, the activation was -9.5% (inactive). As to `O=C(Nc1cc2c3c(c1)C1CCCC1CN3CC1CCCC21)c1ccc([N+](=O)[O-])cc1` (configuration not stated), the activation is -2.9% (inactive).

With `O=C(Nc1ccc2nc3n(c(=O)c2c1)CCCCC3)c1ccccc1Cl`, the activation was -7.6% (inactive).
